Growth data for 8 molecules are collected here from PubChem BioAssay (NCI).

About 83,000 compounds went through this panel and 20% of them were active in at least one assay; those are over-represented in the sample as a whole.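 Single-dose data. Exposure time 48 hours. Values below 10 considered active.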 Values without a mark were called inactive. The source made the active and inactive calls.

Test systems include SK-MEL-2 melanoma; EKVX NSCLC; SN12C renal; UO-31 renal; TK-10 renal; ACHN renal; CAKI-1 renal; A498 renal; CCRF-CEM leukemia; MOLT-4 leukemia; SR leukemia; RPMI-8226 leukemia; OVCAR-8 ovarian; OVCAR-5 ovarian; OVCAR-4 ovarian; SK-OV-3 ovarian; IGROV1 ovarian; OVCAR-3 ovarian; HS 578T breast; NCI/ADR-RES ovarian.
Common to all, as to assay: NCI-60 one-dose screen, 48 h (100 = growth as untreated, 0 = no growth, -100 = all killed)
Conditions in all cases: 10 µM unless noted

For the molecule `Cc1c(N2CCCCC2)[nH]c2ccccc12`, the growth with SK-MEL-2 melanoma was 119%; in the assay with EKVX NSCLC it was 117%; in the assay with SN12C renal, 98.4%; in the assay on UO-31 renal, 125%; in the assay with TK-10 renal, 121%; in the assay with ACHN renal, 115%. The growth with CAKI-1 renal was 101%; in the assay with A498 renal it was 123%; in the assay on CCRF-CEM leukemia it was 55.1%; with MOLT-4 leukemia it was 110%; in the assay on SR leukemia, 119%; in the assay on RPMI-8226 leukemia, 62.6%. For the same molecule, the growth in the assay with OVCAR-8 ovarian was 105%; in the assay on OVCAR-5 ovarian it was 124%; in the assay with OVCAR-4 ovarian it was 142%; in the assay on SK-OV-3 ovarian it was 118%; in the assay with IGROV1 ovarian it was 136%; in the assay on OVCAR-3 ovarian, 125%. In addition, the growth with HS 578T breast is 96.2%; in the assay with NCI/ADR-RES ovarian, 107%.
Turning to `CN(Cc1ccccc1)c1nc(Cl)c(C2CC(c3ccc(Cl)cc3)=NN2c2cc(Cl)cc(Cl)c2)s1` (stereo not given), the growth in the assay on SK-MEL-2 melanoma was 104%; with EKVX NSCLC it was 94.4%; in the assay with SN12C renal, 106%; in the assay on UO-31 renal it was 96.9%; with TK-10 renal it was 117%; in the assay with ACHN renal, 102%. Besides, the growth with CAKI-1 renal was 84.4%; with A498 renal it was 111%; with CCRF-CEM leukemia, 95.1%; with MOLT-4 leukemia, 110%; in the assay with SR leukemia it was 109%; in the assay on RPMI-8226 leukemia, 81.4%. The growth is 106% in the assay on OVCAR-8 ovarian; 113% in the assay on OVCAR-5 ovarian; 97.6% in the assay with OVCAR-4 ovarian; 92.9% in the assay with SK-OV-3 ovarian; 102% in the assay with IGROV1 ovarian; 109% in the assay on OVCAR-3 ovarian. Moreover, the growth is 116% in the assay on HS 578T breast and 102% in the assay on NCI/ADR-RES ovarian.
In the case of `O=C(O)c1nn(-c2ccc(Cl)cc2)nc1N1CCCC1`, the growth in the assay on SK-MEL-2 melanoma is 102%; in the assay with EKVX NSCLC, 88.3%; in the assay with SN12C renal, 101%; with UO-31 renal it was 79.9%; with TK-10 renal it was 133%; with ACHN renal it was 99.4%. Besides, the growth was 97.6% in the assay on CAKI-1 renal; 74.3% in the assay with A498 renal; 100% in the assay with CCRF-CEM leukemia; 97.5% with MOLT-4 leukemia; 99% in the assay with SR leukemia; 101% in the assay on RPMI-8226 leukemia. The growth is 96% in the assay on OVCAR-8 ovarian; 94.9% with OVCAR-5 ovarian; 91.2% in the assay with OVCAR-4 ovarian; 97.2% in the assay on SK-OV-3 ovarian; 93% with IGROV1 ovarian; 105% in the assay with OVCAR-3 ovarian. Also, the growth in the assay on HS 578T breast is 97%; in the assay on NCI/ADR-RES ovarian it was 99.5%.
For `COc1cc(C2=Nc3c(N)nc(N)nc3NC(c3cccc(Nc4ccnc5cc(C(F)(F)F)ccc45)c3)C2)cc(OC)c1OC` (stereo not given), the growth with SK-MEL-2 melanoma is 88%; in the assay with EKVX NSCLC, 66%; with SN12C renal it was 73%; in the assay with UO-31 renal, 51.8%; with TK-10 renal, 108%; in the assay on ACHN renal, 96.8%. Also, the growth was 58.6% in the assay on CAKI-1 renal; 79.8% in the assay on A498 renal; 51.7% in the assay with CCRF-CEM leukemia; 19.2% in the assay with MOLT-4 leukemia; 0.109% (active) in the assay with SR leukemia; 10.8% in the assay with RPMI-8226 leukemia. The growth was 68.8% in the assay on OVCAR-8 ovarian; 129% in the assay on OVCAR-5 ovarian; 74.7% in the assay on OVCAR-4 ovarian; 88.1% in the assay with SK-OV-3 ovarian; 65.6% in the assay on IGROV1 ovarian; 83.5% with OVCAR-3 ovarian. For the same molecule, the growth in the assay with HS 578T breast was 62.7%; in the assay on NCI/ADR-RES ovarian, 95.3%.
Consider `CC(C)(C)n1cc(-c2ccnc(NCCNS(=O)(=O)c3ccc(C(F)(F)F)cc3)c2)c(-c2ccccc2)n1`, for which the growth in the assay with SK-MEL-2 melanoma is 105%; in the assay with EKVX NSCLC, 73.9%; with SN12C renal, 86%; with UO-31 renal it was 58.9%; in the assay with TK-10 renal, 104%; in the assay on ACHN renal, 102%. The growth with CAKI-1 renal is 90.6%; in the assay on A498 renal it was 61.7%; with CCRF-CEM leukemia, 74.6%; in the assay on MOLT-4 leukemia, 72.2%; in the assay with SR leukemia, 35.9%; with RPMI-8226 leukemia it was 81.1%. Besides, the growth in the assay on OVCAR-8 ovarian is 89.2%; with OVCAR-5 ovarian it was 108%; in the assay with OVCAR-4 ovarian, 84.8%; in the assay with SK-OV-3 ovarian, 97.8%; with IGROV1 ovarian, 97.3%; in the assay on OVCAR-3 ovarian, 94.5%. The values for the growth in the assay with HS 578T breast and with NCI/ADR-RES ovarian were 99.6% and 91.5%, respectively.
Take `O=C1C2C(c3cccs3)C=C(c3ccc(Cl)cc3)N2C(=S)N1c1ccccc1` (stereo not given): the growth was 102% in the assay with SK-MEL-2 melanoma; 109% in the assay with EKVX NSCLC; 95.8% in the assay with SN12C renal; 71.4% with UO-31 renal; 116% in the assay on TK-10 renal; 95.5% with ACHN renal. For the same molecule, the growth with CAKI-1 renal is 91.3%; in the assay on A498 renal, 88.6%; in the assay with CCRF-CEM leukemia, 98.3%; in the assay on MOLT-4 leukemia, 95.4%; in the assay on SR leukemia it was 97.6%; in the assay on RPMI-8226 leukemia it was 99.3%. Moreover, the growth with OVCAR-8 ovarian is 97.8%; in the assay with OVCAR-5 ovarian, 96.5%; with OVCAR-4 ovarian, 98.1%; in the assay with SK-OV-3 ovarian, 109%; in the assay on IGROV1 ovarian, 93.2%; with OVCAR-3 ovarian, 104%. Besides, the figures for the growth with HS 578T breast and in the assay with NCI/ADR-RES ovarian were 92.2% and 103%, respectively.
In the case of `Cc1ccc(NC(=O)c2ccc(Nc3ncnc4c3cnn4-c3cccc(F)c3)cc2)cc1`, the growth was 104% in the assay on SK-MEL-2 melanoma; 102% with EKVX NSCLC; 96.2% in the assay on SN12C renal; 90.8% with UO-31 renal; 105% with TK-10 renal; 98.4% in the assay with ACHN renal. Further, the growth is 90.7% in the assay with CAKI-1 renal; 80.7% in the assay on A498 renal; 95.5% in the assay on CCRF-CEM leukemia; 96.3% in the assay with MOLT-4 leukemia; 92.7% with SR leukemia; 90.2% in the assay on RPMI-8226 leukemia. Further, the growth is 97.6% in the assay with OVCAR-8 ovarian; 99.6% with OVCAR-5 ovarian; 98.9% in the assay with OVCAR-4 ovarian; 109% with SK-OV-3 ovarian; 97.9% in the assay with IGROV1 ovarian; 106% with OVCAR-3 ovarian. The values for the growth with HS 578T breast and in the assay on NCI/ADR-RES ovarian were 96.6% and 98.8%, respectively.
`CCOC(=O)c1c(C)nc2c(c1N)C(=O)C(=O)N2CCc1ccc(OC)c(OC)c1`: the growth in the assay on SK-MEL-2 melanoma is 75.5%; in the assay with EKVX NSCLC, 57.6%; with SN12C renal, 89.1%; in the assay on UO-31 renal, 57.5%; in the assay with TK-10 renal, 70.8%; with ACHN renal, 74%. For the same molecule, the growth was 60.2% in the assay with CAKI-1 renal; 55.5% in the assay on A498 renal; 75.1% in the assay with CCRF-CEM leukemia; 57.3% in the assay on MOLT-4 leukemia; 35.9% in the assay on SR leukemia; 42.7% with RPMI-8226 leukemia. Moreover, the growth is 77.9% in the assay with OVCAR-8 ovarian; 94.9% with OVCAR-5 ovarian; 54.8% in the assay with OVCAR-4 ovarian; 76.6% with SK-OV-3 ovarian; 74% in the assay with IGROV1 ovarian; 61.5% in the assay on OVCAR-3 ovarian. Moreover, the growth is 89% in the assay on HS 578T breast and 41.9% in the assay with NCI/ADR-RES ovarian.
